A short description of assay [1]: qHTS RealTime-Glo MT Cell Viability Assay in HEK293 cells - 0 hour (AID 1224880). Also: top concentration of the series differs between compounds; nearly all actives have a fitted effect of over 45% in size. In short, it runs like this:
(§1)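 Cells were seeded together with NanoLuc luciferase and a prosubstrate that viable cells reduce to a luciferase substrate. After a 5 h incubation at 37 C/5% CO2, compounds were added and luminescence was measured repeatedly during 40 h of treatment.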

Assay [2] is described as follows: A CellTox Green Cytotoxicity Assay to monitor cytotoxicity in HEK293 cells - 32 hour (AID 1224881). Also: nearly all actives have a fitted effect of over 40% in size. The essentials:
(§2)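 Nonlytic real-time cytotoxicity: HEK293 + CellTox Green reagent plated, 5 h preincubation, pintool compound addition (23 nL in DMSO), 37 C for 40 h, fluorescence measured at successive time points.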

Assay [3] in a line: A CellTox Green Cytotoxicity Assay to monitor cytotoxicity in HepG2 cells - 32 hour (AID 1224883). Also: nearly all actives have a fitted effect of over 50% in size. The essentials:
(§3)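 Read-out is fluorescence of a cyanine dye excluded from live cells that stains DNA of dead HepG2 cells, with signal proportional to cytotoxicity. Plates were read at 0, 8, 16, 24, 32 and 40 h after compound addition.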

Assay [4] can be described thus: A CellTox Green Cytotoxicity Assay to monitor cytotoxicity in HEK293 cells - 8 hour (AID 1224884). Also: nearly all actives have a fitted effect of over 35% in size. The essentials:
as §2

The nature of assay [5]: qHTS RealTime-Glo MT Cell Viability Assay in HepG2 cells - 16 hour (AID 1224885). Also: nearly all actives have a fitted effect of over 50% in size. The essentials:
(§4)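 Compound treatment began 5 h after plating HepG2 cells (600/well) with NanoLuc luciferase and prosubstrate. Plates stayed at 37 C for 40 h; luminescence was captured at six time points, 0 h through 40 h.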

Assay [6] can be described thus: qHTS RealTime-Glo MT Cell Viability Assay in HEK293 cells - 24 hour (AID 1224886). Also: top concentration of the series differs between compounds; nearly all actives have a fitted effect of over 50% in size. In short, it runs like this: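 Quantitative high-throughput screen of the Tox21 10K library in HEK293: cells and RealTime-Glo reagents plated together, compound added at 5 h, luminescence monitored through 40 h at 37 C.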
Background: Quantitative high-throughput screening tests each substance at several concentrations.

Assay [7] can be described thus: qHTS RealTime-Glo MT Cell Viability Assay in HEK293 cells - 8 hour (AID 1224887). Also: top concentration of the series differs between compounds; nearly all actives have a fitted effect of over 50% in size. The essentials: as §1
Assay [8] can be described thus: A CellTox Green Cytotoxicity Assay to monitor cytotoxicity in HEK293 cells - 16 hour (AID 1224888). Also: nearly all actives have a fitted effect of over 35% in size. The essentials: as §2
A short description of assay [9]: qHTS RealTime-Glo MT Cell Viability Assay in HepG2 cells - 0 hour (AID 1224889). Also: nearly all actives have a fitted effect of over 50% in size. In short, it runs like this:
as §4

A short description of assay [10]: A CellTox Green Cytotoxicity Assay to monitor cytotoxicity in HepG2 cells - 8 hour (AID 1224890). Also: nearly all actives have a fitted effect of over 45% in size. The essentials: as §3
Assay [11] can be described thus: qHTS assay to identify small molecule antagonists of the estrogen receptor alpha (ER-alpha) signaling pathway using the BG1 cell line in the presence of 0.1 nM 17-beta-estradiol - cell viability counter screen (AID 1259241). Also: nearly all actives have a fitted effect of over 40% in size. In short, it runs like this:
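The cell line endogenously expresses full-length ER-alpha and carries four EREs driving luciferase. Cells are cultured 5 days hormone-free, treated 22 hr with compounds and 0.1 nM estradiol, then viability is read by fluorescence.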

Assay [12] in a line: qHTS assay to identify small molecule antagonists of the androgen receptor (AR) signaling pathway using the MDA cell line in the presence of 0.5 nM R1881 - cell viability counter screen (AID 1259242). Also: nearly all actives have a fitted effect of over 45% in size. In short, it runs like this:
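Counter screen for cytotoxicity run in the same wells as the AR antagonist reporter screen: MDA-kb2 cells were treated 16 hr with test compounds and 0.5 nM R1881, then live-cell protease activity was measured by fluorescence.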

Assay [13] in a line: qHTS assay to identify small molecule phospholipidosis (PLD) inducers (AID 1259344; active = well fitted curve in the direction sought with a large enough effect; an effect the other way counts as inactive or inconclusive). In short, it runs like this:
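Quantitative HTS in HepG2: compound plus LipidTOX Red dye for 24 h, paraformaldehyde fixation with Hoechst 33342, widefield high-content imaging; amiodarone as positive and DMSO as negative control.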

Assay [14] can be described thus: qHTS assay to identify small molecule HDAC inhibitors (AID 1259364). Also: top concentration of the series differs between compounds; nearly all actives have a fitted effect of over 45% in size. The essentials: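 Luminescence from a cell-permeant luminogenic class I/II HDAC substrate reports endogenous deacetylase activity in intact HCT-116 cells treated with compounds for 2 h.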
Assay [15] in a line: qHTS assay to identify small molecule HDAC inhibitors - cell viability counter screen (AID 1259365). The essentials: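 Viability readout: CellTiter-Glo luminescence. Wild-type HCT-116 cells, 2hr compound treatment following overnight attachment at 37 C.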
A short description of assay [16]: qHTS assay to identify small molecule agonists of the sonic hedgehog signaling (Shh) pathway - cell viability counter screen (AID 1259366). Also: nearly all actives have a fitted effect of over 50% in size. In short, it runs like this:
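Viability measured fluorometrically (CellTiter-Fluor, 1hr, 37C) in 3T3 Gli1-Luc reporter cells after 23hr compound exposure within a 24hr incubation at 37C/5% CO2.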

Assay [17] is described as follows: qHTS assay to identify small molecule antagonists of the sonic hedgehog signaling (Shh) pathway - cell viability counter screen (AID 1259367). Also: nearly all actives have a fitted effect of over 55% in size. Also: potency is read from the fitted curve at half-maximal effect. In short, it runs like this: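 Seed 3T3 Gli1-Luc cells at 2,000 per well; incubate 4 hr; add compound in DMSO, then conditioned medium; incubate at 37C with 5% CO2; add CellTiter-Fluor after 23 hr; read fluorescence 1 hr later.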

A short description of assay [18]: A CellTox Green Cytotoxicity Assay to monitor cytotoxicity in HepG2 cells - 0 hour (AID 1224882). Also: nearly all actives have a fitted effect of over 35% in size. The essentials:
as §3

Assay [19] addresses Estrogen receptor (Homo sapiens) (UniProt P03372). The assay is described as follows: qHTS assay to identify small molecule antagonists of the estrogen receptor alpha (ER-alpha) signaling pathway using the BG1 cell line in the presence of 0.1 nM 17-beta-estradiol (AID 1259244). Also: nearly all actives have a fitted effect of over 50% in size. In short, it runs like this: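 Cells: VM7Luc4E2, endogenous ER-alpha, 4x ERE-luc stable. Pre-culture 5 d, phenol red-free, charcoal-stripped FBS. Plated 24 h, compound + E2 0.1 nM final, 22 h 37C/5% CO2. Readout ONE-Glo luminescence.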

The target of assay [20] is Androgen receptor (Homo sapiens) (UniProt P10275). Kind of assay: qHTS assay to identify small molecule antagonists of the androgen receptor (AR) signaling pathway using the MDA cell line in the presence of 0.5 nM R1881 (AID 1259243). Also: nearly all actives have a fitted effect of over 50% in size. The essentials:
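Luciferase luminescence is the read-out: compounds are tested for suppressing 0.5 nM R1881-driven MMTV reporter activity in MDA-kb2 cells after 16 hr at 37C.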

Unmarked numbers belong to inactive results. Results filed as inconclusive are left out. The source made the active and inactive calls. Unless noted, calls follow the shape of the dose curve; as a rule, active = well fitted curve in the direction sought with a large enough effect in the repeat runs; inconclusive = weak or mixed curves; inactive = no such curve, though single readings can be large; an effect the other way counts as inactive or inconclusive.
% is scaled to controls: 0 for no effect and ±100 for the full control effect.

Sequence of Estrogen receptor (Homo sapiens) (P03372 whole entry, looked up): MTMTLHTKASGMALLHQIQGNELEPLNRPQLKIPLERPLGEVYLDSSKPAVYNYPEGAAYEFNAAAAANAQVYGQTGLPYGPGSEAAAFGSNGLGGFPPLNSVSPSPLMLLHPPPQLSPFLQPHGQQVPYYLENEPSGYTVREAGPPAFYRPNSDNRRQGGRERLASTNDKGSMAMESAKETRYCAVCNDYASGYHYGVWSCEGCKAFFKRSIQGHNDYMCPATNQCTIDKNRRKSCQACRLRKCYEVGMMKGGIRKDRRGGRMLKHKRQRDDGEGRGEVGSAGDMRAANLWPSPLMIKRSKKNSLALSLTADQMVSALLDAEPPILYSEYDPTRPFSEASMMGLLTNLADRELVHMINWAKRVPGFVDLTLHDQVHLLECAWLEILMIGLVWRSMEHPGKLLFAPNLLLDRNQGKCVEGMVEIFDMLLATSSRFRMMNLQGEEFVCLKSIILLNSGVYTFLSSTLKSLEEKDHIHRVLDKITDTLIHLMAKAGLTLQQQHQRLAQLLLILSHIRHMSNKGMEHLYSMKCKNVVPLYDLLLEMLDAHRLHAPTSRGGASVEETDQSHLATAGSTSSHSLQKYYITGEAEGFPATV
Sequence of Androgen receptor (Homo sapiens) (P10275 whole entry, looked up): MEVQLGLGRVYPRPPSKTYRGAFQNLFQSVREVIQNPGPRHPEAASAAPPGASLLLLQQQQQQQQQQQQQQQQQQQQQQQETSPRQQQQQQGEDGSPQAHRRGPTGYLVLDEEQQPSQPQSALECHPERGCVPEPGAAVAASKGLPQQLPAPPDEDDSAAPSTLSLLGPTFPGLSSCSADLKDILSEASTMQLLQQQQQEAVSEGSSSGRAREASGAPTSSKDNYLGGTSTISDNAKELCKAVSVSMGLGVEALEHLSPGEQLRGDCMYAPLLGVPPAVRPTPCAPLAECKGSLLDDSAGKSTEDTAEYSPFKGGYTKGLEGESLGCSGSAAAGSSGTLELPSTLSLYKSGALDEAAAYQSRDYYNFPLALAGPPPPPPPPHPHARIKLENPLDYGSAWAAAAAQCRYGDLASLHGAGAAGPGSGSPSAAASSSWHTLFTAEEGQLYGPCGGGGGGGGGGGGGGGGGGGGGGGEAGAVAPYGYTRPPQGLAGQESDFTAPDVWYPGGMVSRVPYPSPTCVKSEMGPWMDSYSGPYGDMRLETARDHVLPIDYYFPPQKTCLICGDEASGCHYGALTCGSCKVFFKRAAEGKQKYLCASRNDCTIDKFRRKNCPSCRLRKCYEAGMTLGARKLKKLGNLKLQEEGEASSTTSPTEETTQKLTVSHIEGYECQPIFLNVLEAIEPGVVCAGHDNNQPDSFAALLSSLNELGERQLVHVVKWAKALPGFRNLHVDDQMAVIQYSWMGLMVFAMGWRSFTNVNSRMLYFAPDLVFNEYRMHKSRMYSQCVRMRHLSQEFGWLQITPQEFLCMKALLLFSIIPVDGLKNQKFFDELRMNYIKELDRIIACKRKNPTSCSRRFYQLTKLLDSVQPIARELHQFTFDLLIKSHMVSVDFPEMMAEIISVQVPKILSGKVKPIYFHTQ

In the case of `COC(=O)[C@@H](N)CCCN/C(N)=N/[N+](=O)[O-]`, the call in [1], in [9], in assay [11] and in [15] was inactive. Also, the Potency result in assay [2], in assay [3], in assay [4], in assay [5], in assay [6] and in assay [7] was “inactive” each time. The Potency result in assay [8], in assay [10], in assay [12], in assay [13], in assay [14] and in [16] was “inactive” in each case. Besides, the Potency result in assay [17] was “inactive”.
With `NC(=O)CS(=O)C(c1ccccc1)c1ccccc1` (stereo unspecified), the outcome in assay [1], in assay [9], in assay [11] and in [15] was inactive. Besides, the Potency result in [2], in assay [3], in [4], in assay [5], in assay [6] and in assay [7] was “inactive” in each case. Further, the Potency result in assay [8], in [10], in [12], in assay [13], in [14] and in assay [16] was “inactive” each time. Also, the Potency result in [17] was “inactive”.
Take `CN(C)CCN(C)C`: the call in [1], in assay [18], in assay [9] and in assay [11] was inactive. Further, the Potency result in [2], in [4], in [5], in assay [6], in assay [7] and in [8] was “inactive” throughout. Besides, the Potency entry in assay [10], in [12], in assay [19], in assay [14], in assay [16] and in [17] was “inactive” throughout.
Consider `BrCC1CO1` (stereo unspecified), for which the result in assay [1], in [18], in assay [9], in [11] and in [15] was inactive. For the same compound, the Potency entry in assay [2], in [4], in assay [5], in assay [6], in assay [7] and in assay [8] was “inactive” each time. Moreover, the Potency entry in assay [10], in assay [12], in [19], in assay [14], in assay [16] and in [17] was “inactive” throughout.
As for `CC(=O)OCC1=C(C(=O)O)N2C(=O)[C@@H](N)[C@H]2SC1`, the activity change, negative = cytotoxicity was -1.9% [at 15.8 µM] in assay [1]; 11.4% [at 15.8 µM] in assay [6]; -14.1% [at 15.8 µM] in assay [7]; -5.45% [at 15.8 µM] in assay [9]; 4.49% [at 19 µM] in [11]; 0.172% [at 19 µM] in assay [15]. Also, the cytotoxicity increase was -3.48% [at 15.8 µM] in [2], 0.0293% [at 15.8 µM] in assay [3], -3.34% [at 15.8 µM] in [4] and 1.96% [at 15.8 µM] in assay [10]. Besides, the activity change, negative = cytotoxic in assay [5] was 0.0339% [at 15.8 µM]. For the same compound, the activity change in assay [8] was 2.87% [at 15.8 µM, hits give high values]. The viability change, negative = cytotoxic in assay [12] is 4.78% [at 19 µM]; in assay [16], 1.92% [at 19 µM]; in [17] it was 0.909% [at 19 µM]. In assay [13], the Potency entry is “inactive”. Further, the activity change, negative = inhibition in assay [14] was -0.068% [at 19 µM].
As to `O=[N+]([O-])CCO`, the outcome in [1], in [18], in assay [9] and in assay [15] was inactive. In addition, the Potency entry in [2], in [4], in assay [5], in assay [6], in [7] and in assay [8] was “inactive” throughout. Further, the Potency result in assay [10], in assay [12], in [19], in [14], in assay [16] and in [17] was “inactive” in each case.
As to `N#CC(Br)(Br)C(N)=O`, the result in assay [1], in assay [18], in assay [9], in [11] and in [15] was inactive. In addition, the Potency entry in [2], in assay [4], in assay [5], in [6], in [7] and in assay [8] was “inactive” in each case. The Potency result in assay [10], in assay [12], in assay [14] and in assay [16] was “inactive” throughout. In addition, in [17], the Potency is 54.5 µM (active).
In the case of `Cc1cccc2sc3nncn3c12`, the call in assay [1], in [18], in assay [9], in assay [11] and in [15] was inactive. Besides, the Potency entry in assay [2], in [4], in assay [5], in [6], in [7] and in [8] was “inactive” in each case. Moreover, the Potency result in [10], in [12], in [19], in assay [14], in assay [16] and in assay [17] was “inactive” each time.
As for `C[N+]1(C)CCCCC1`, the compound was called inactive in assay [1], in assay [9], in [11] and in assay [15]. For the same compound, the Potency entry in assay [2], in assay [3], in assay [4], in assay [5], in [6] and in assay [7] was “inactive” in each case. Further, the Potency result in assay [8], in [10], in assay [12], in assay [20], in assay [14] and in [16] was “inactive” in each case. In addition, the Potency entry in assay [17] is “inactive”.
For `C=CC=O`, the outcome in assay [1], in assay [18], in assay [9], in [11] and in assay [15] was inactive. The Potency result in assay [2], in assay [4], in [5], in [6], in assay [7] and in assay [8] was “inactive” in each case. For the same compound, the Potency result in [10], in assay [12], in [14], in assay [16] and in assay [17] was “inactive” each time.

Source of the values: PubChem BioAssay (Tox21).
